“And” between values parts separate entries of the source, which are not always exact repeats. Identical values can stand only once. This is part of a sample that, as a whole, favours compounds with a hit. Of some 79,000 tested, about 15% had one in any assay. Some compounds were tested as several samples or in several runs, with calls that do not always agree. The source made the active and inactive calls. No stated cut-off is given here; in the data, active means growth inhibition above about 70%; inactive means the rest.
Legend:
[1] = NCI Yeast Anticancer Drug Screen. Data for the wt1 strain (AID 149);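 further: 0% = growth of vehicle-treated wt1 cultures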; details: S. cerevisiae wt1 strain (SPY 50644) growth inhibition, stronger effect = higher value
Method in brief: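 Compounds are added to wt1 yeast cultures. Growth is then measured. Inhibition is expressed relative to vehicle-treated controls.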

[2] = NCI Yeast Anticancer Drug Screen. Data for the rad50EPP+ strain (AID 151);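 further: 0% = growth of vehicle-treated control cultures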; details: S. cerevisiae rad50 mutant strain, stronger effect = higher value
Method in brief: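 In this screen, rad50EPP+ yeast were exposed to compounds. Growth inhibition was scored against vehicle-treated controls.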

[3] = NCI Yeast Anticancer Drug Screen. Data for the mgt1 strain (AID 153); details: S. cerevisiae mgt1 mutant growth inhibition, stronger effect = higher value
Method in brief: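 mgt1 strain exposed; growth vs vehicle control recorded as inhibition.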

[4] = NCI Yeast Anticancer Drug Screen. Data for the rad50 strain (AID 155);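 further: 0% = growth of vehicle-only cultures of the same strain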; details: S. cerevisiae rad50 strain growth inhibition, stronger effect = higher value
Method in brief: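 Inhibition values express reduced yeast growth in compound-treated cultures relative to vehicle-treated controls.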

[5] = NCI Yeast Anticancer Drug Screen. Data for the mec2-1 strain (AID 157); details: S. cerevisiae mec2-1 strain, stronger effect = higher value
Method in brief: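 Vehicle-treated cultures served as reference for growth inhibition of compound-exposed mec2-1 yeast.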

[6] = NCI Yeast Anticancer Drug Screen. Data for the rad14 strain (AID 159);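 further: 0% = growth of vehicle-treated control cultures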; details: S. cerevisiae rad14 strain growth inhibition, stronger effect = higher value
Method in brief: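 A mutant yeast strain defective in DNA damage repair is treated with compound; inhibition of its growth is scored against untreated, vehicle-exposed cultures.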

[7] = NCI Yeast Anticancer Drug Screen. Data for the sgs1 mgt1 strain (AID 161);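 further: 0% = growth of cultures given vehicle only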; details: S. cerevisiae sgs1 mgt1 strain, stronger effect = higher value
Method in brief: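 Mutant yeast exposed to compound; growth scored against vehicle-only wells.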

[8] = NCI Yeast Anticancer Drug Screen. Data for the CLN2oe strain (AID 163);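 further: 0% = growth of vehicle-only control cultures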; details: S. cerevisiae CLN2oe strain, stronger effect = higher value
Method in brief: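 Inhibition relative to vehicle-treated yeast is reported. Cells: strain with genetic alteration in cell-cycle control, grown with compound.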

[9] = NCI Yeast Anticancer Drug Screen. Data for the cln2 rad14 strain (AID 165);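 further: 0% = growth equal to vehicle treated cultures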; details: S. cerevisiae cln2 rad14 strain, stronger effect = higher value
Method in brief: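 Each compound was tested on cln2 rad14 yeast. Inhibition of growth was calculated against vehicle-exposed controls.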

[10] = NCI Yeast Anticancer Drug Screen. Data for the bub3 strain (AID 167); details: S. cerevisiae bub3 mutant strain, stronger effect = higher value
Method in brief: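 Steps: expose the mutant yeast strain to compound; grow alongside vehicle-treated cultures; measure growth; express inhibition against the vehicle cultures.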

[11] = NCI Yeast Anticancer Drug Screen. Data for the wt2 strain (AID 169);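 further: 0% = growth of vehicle-treated yeast cultures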; details: S. cerevisiae wt2 strain growth inhibition, stronger effect = higher value
Method in brief: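 Inhibition of yeast growth was determined after compound treatment, normalised to controls receiving only vehicle.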

[12] = NCI Yeast Anticancer Drug Screen. Data for the mlh1 strain (AID 171);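 further: 0% = growth of vehicle-treated control cultures of the same strain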; details: S. cerevisiae mlh1 strain growth inhibition, stronger effect = higher value
Method in brief: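 Vehicle-normalised growth inhibition of a repair- or checkpoint-altered yeast strain following compound treatment.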

[13] = NCI Yeast Anticancer Drug Screen. Data for the sgs1 strain (AID 173);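 further: 0% = growth of vehicle-only control cultures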; details: S. cerevisiae sgs1 mutant, stronger effect = higher value
Method in brief: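 Screen format: yeast with repair or checkpoint alterations, compound exposure, growth read relative to vehicle.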

[14] = NCI Yeast Anticancer Drug Screen. Data for the mlh1 rad18 strain (AID 175); details: S. cerevisiae mlh1 rad18 strain growth inhibition, stronger effect = higher value
Method in brief: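 Vehicle-treated cultures served as the reference for growth inhibition in a yeast strain carrying DNA damage repair alterations exposed to each compound.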

[15] = NCI Yeast Anticancer Drug Screen. Data for the rad18 strain (AID 177); details: S. cerevisiae rad18 mutant growth inhibition, stronger effect = higher value
Method in brief: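 Test articles were incubated with altered yeast defective in DNA damage repair. Results are given as inhibition of growth versus vehicle.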

[16] = at 5.0 µM (retest, dose inferred, filed as 0.5)
[17] = at 50.0 µM (retest, dose inferred, filed as 5.0)

Measured: growth inhibition

Cc1cnc(/C=N\NC(N)=S)c2cccc(N)c12
83% (active) and 30% (inactive): [7]; [17]
87% (active) and -11% (inactive): [10]; [17]
inactive: [1]; at 1.2 µM -63% | [1]; at 3.7 µM -49% | [1]; at 11.0 µM -36% | [1]; at 33.0 µM 58% | [2]; at 1.2 µM -68% | [2]; at 3.7 µM -57% | [2]; at 11.0 µM -45% | [2]; at 33.0 µM -38% | [2]; at 100.0 µM -4% | [3]; at 1.2 µM -78% | [3]; at 3.7 µM -69% | [3]; at 11.0 µM -12% | [3]; at 33.0 µM 43% | [4]; at 1.2 µM -81% | [4]; at 3.7 µM -43% | [4]; [16] 13% and 15% | [4]; at 11.0 µM -69% | [4]; at 33.0 µM 28% | [4]; at 50.0 µM 62.3% and 60% | [5]; at 1.2 µM -19% | [5]; at 3.7 µM -48% | [5]; [16] 7% and 21% | [5]; at 11.0 µM 13% | [6]; at 1.2 µM -92% | [6]; at 3.7 µM -75% | [6]; at 11.0 µM -35% | [6]; at 33.0 µM 45% | [7]; [16] 16% and 8% | [7]; at 50.0 µM 61.1% and 63% | [8]; at 1.2 µM -16% | [8]; at 3.7 µM -39% | [8]; at 11.0 µM -29% | [8]; at 33.0 µM 30% | [8]; at 100.0 µM 63% | [9]; [16] -8% and 9% | [9]; [17] 66% and -55% | [10]; at 1.2 µM -69% | [10]; at 3.7 µM -60% | [10]; [16] 15% and 9% | [10]; at 11.0 µM -50% | [10]; at 33.0 µM 25% | [11]; at 1.2 µM -73% | [11]; at 3.7 µM -48% | [11]; at 11.0 µM 5% | [11]; at 33.0 µM 56% | [12]; at 1.2 µM -75% | [12]; at 3.7 µM -79% | [12]; at 11.0 µM -43% | [12]; at 33.0 µM 27% | [13]; at 1.2 µM -39% | [13]; at 3.7 µM -42% | [13]; at 11.0 µM -13% | [13]; at 33.0 µM 49% | [14]; [16] 17% and 23% | [15]; at 1.2 µM -144% | [15]; at 3.7 µM -115% | [15]; at 11.0 µM -88% | [15]; at 33.0 µM 25%
active: [1]; at 100.0 µM 90% | [3]; at 100.0 µM 84% | [4]; [17] 80% and 71% | [4]; at 100.0 µM 83% | [5]; at 33.0 µM 82% | [5]; [17] 87% and 86% | [5]; at 100.0 µM 94% | [6]; at 100.0 µM 91% | [10]; at 100.0 µM 80% | [11]; at 100.0 µM 91% | [12]; at 100.0 µM 87% | [13]; at 100.0 µM 94% | [14]; [17] 85% and 82% | [14]; at 50.0 µM 75.2% and 89% | [15]; at 100.0 µM 85%
74% (active) and 60% (inactive): [5]; at 50.0 µM
42.1% (inactive) and 70% (active): [9]; at 50.0 µM
48.4% (inactive) and 75.1% (active): [10]; at 50.0 µM

— PubChem BioAssay (NCI)
